A short description of assay [1]: inhibitors of TNFa-induced NFkB p65 translocation, primary screen, imaging, HUVEC, MLSMR starter and 10KST1 sets (AID 438).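 Also: compound added about 3h40 before a 20 min TNFalpha stimulation.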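 As to inhibition: signal is the nuclear over cytoplasmic p65 intensity ratio per well.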 The conditions noted are these: HUVEC TNFa-induced p65 nuclear translocation; cell count: measured here: nuclei count (cytotoxicity indicator), at 2.08 µM unless noted; inhibition: at 2 µM, stronger effect = higher value unless noted.
A short description of assay [2]: inhibitors of E-selectin induction by TNFa, primary screen, imaging, HUVEC, immunofluorescence, MLSMR starter and 10KST1 sets (AID 487;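 active = visually confirmed hit in the image check and inhibition above 20%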;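 as to inhibition: signal is fraction of cell area covered by stained E-selectin grains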;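 as to nuclei count: 100% = median nuclei count of all wells on the same plate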). The conditions noted are these: HUVEC TNFalpha-induced E-selectin immunofluorescence imaging, at 2 µM; inhibition: stronger effect = higher value; nuclei count: measured here: cell number, toxicity.
Assay [3] in a line: DUSP6 inhibitors restoring Erk phosphorylation by chemical complementation, primary imaging in DUSP6-transfected HeLa (AID 609;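 active = compounds giving at least 50% inhibition in the cell-based MKP-3 phosphatase rescue imaging test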;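 as to inhibition: phospho-Erk level distribution per well compared with pooled transfected vehicle control wells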). The conditions noted are these: HeLa MKP-3 transfected, phospho-Erk imaging KS statistic, at 10 µM.
Assay [4] addresses Dual specificity protein phosphatase 6 (Homo sapiens) (UniProt Q16828). Described as above. The conditions noted are these: HeLa MKP-3 transfected, phospho-Erk imaging KS statistic, at 10 µM, stronger effect = higher value.
Assay [5] has as its target Voltage-gated potassium channel subunit beta-2 (Rattus norvegicus) (UniProt P62483). Kind of assay: KvBeta enzyme negative modulators, primary screen, biochemical, NADPH fluorescence (AID 622;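 active = fluorescence slope higher than the sample average by over 3 SD, cut at about -0.22 in these data, passing the limit was not always enough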;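 also: slope of raw intensity against log time taken from 70 to 1610 s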). The conditions noted are these: recombinant KvBeta, 4-cyanobenzaldehyde reduction, at 10 µM, stronger effect = higher value.
The target is the same in assay [6]. Kind of assay: KvBeta positive modulators, primary screen, biochemical, NADPH fluorescence (AID 623;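 active = NADPH fluorescence slope more negative than the mean of all samples by about 3 SD, 99.7% confidence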;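 also: fluorescence intensity change per second fitted from 20 to 320 s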). The conditions noted are these: Recombinant KvBeta, NADPH fluorescence decrease slope, 10 min; at 10 µM; stronger effect = lower value.
For assay [7], the target named is Alpha-2C adrenergic receptor (Homo sapiens) (UniProt P18825). Description: modulators of alpha2C/GIRK thallium flux, primary screen, cell-based, HEK293 alpha2C/GIRK1/2 (AID 624;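 active = fluorescence slope after compound addition differing from the mean of all screened samples at 99.7% confidence, in either direction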;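 also: slope of fluorescence ratio to pre-addition baseline per second over 15 to 24 s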). The conditions noted are these: thallium flux BTC fluorescence, at 10 µM, actives lie on both sides.
Alpha-2C adrenergic receptor (Homo sapiens), sequence (P18825 whole entry, looked up): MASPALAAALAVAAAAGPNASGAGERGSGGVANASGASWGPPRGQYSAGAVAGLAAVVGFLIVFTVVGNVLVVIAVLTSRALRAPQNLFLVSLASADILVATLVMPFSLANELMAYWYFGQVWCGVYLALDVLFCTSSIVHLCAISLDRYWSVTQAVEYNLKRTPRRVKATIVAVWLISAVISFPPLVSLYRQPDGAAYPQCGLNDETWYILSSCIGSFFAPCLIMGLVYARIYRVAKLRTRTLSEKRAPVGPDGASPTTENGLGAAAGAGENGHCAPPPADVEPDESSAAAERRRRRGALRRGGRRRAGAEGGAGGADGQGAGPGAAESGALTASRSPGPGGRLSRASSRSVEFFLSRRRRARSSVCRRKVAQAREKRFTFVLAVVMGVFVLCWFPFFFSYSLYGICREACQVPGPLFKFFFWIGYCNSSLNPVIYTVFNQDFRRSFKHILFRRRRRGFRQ
The nature of assay [8]: inhibitors of larval lipid processing in zebrafish, primary screen, whole organism, PED6 fluorescence, gall bladder and intestine (AID 686;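 active = a full or partial loss of lipid-probe fluorescence in the fish gall bladder, intestine or both, judged by eye; inactive = no fluorescence loss, or compound toxic to the fish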;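 also: larvae 5 to 7 days old with five fish per well; signal comes from phospholipase A2 cleavage of quenched PED6 carried via bile; overnight exposure to compound and PED6 before scoring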). The conditions noted are these: Zebrafish larvae PED6 lipid processing, fluorescence scoring.
Assay [9] can be described thus: inhibitors of Chlamydomonas gravitaxis, primary screen, whole organism, Chlamydomonas reinhardtii, WT vs cilia-less mutant, absorbance, 96-well (AID 463189;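 active = inhibition at or above 50% relative to wild type and mutant plate controls; inactive = inhibition below 50%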;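 also: 0% = wild type cc124 cells in DMSO and 100% = ciliumless bld1 mutant cells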). The conditions noted are these: OD600 absorbance, 2 days, at 10 µM, stronger effect = higher value.
Setting [10] is: measured here: cell density z-score.
Where [11] appears, read: measured here: nuclear c-Myc green intensity z-score.
[12] abbreviates: measured here: nuclear pErk red intensity z-score, stronger effect = higher value.

Activity calls are given as the source filed them.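 The calls were made as follows, unless noted: active = inhibition above 20% together with a positive visual image hit; inconclusive = visual image hit but inhibition not above 20%; inactive = no visual image hit.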

Voltage-gated potassium channel subunit beta-2 (Rattus norvegicus), sequence (P62483 whole entry, looked up): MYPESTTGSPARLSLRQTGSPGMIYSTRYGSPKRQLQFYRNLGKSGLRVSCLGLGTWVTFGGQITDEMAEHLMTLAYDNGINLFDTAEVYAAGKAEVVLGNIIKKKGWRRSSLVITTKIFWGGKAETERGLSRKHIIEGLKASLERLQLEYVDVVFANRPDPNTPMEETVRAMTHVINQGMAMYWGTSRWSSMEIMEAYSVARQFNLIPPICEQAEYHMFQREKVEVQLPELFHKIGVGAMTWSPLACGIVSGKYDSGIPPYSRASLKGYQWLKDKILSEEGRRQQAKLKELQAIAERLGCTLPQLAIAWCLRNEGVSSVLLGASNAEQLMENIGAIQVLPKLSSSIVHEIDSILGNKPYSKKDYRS
Dual specificity protein phosphatase 6 (Homo sapiens), sequence (Q16828 whole entry, looked up): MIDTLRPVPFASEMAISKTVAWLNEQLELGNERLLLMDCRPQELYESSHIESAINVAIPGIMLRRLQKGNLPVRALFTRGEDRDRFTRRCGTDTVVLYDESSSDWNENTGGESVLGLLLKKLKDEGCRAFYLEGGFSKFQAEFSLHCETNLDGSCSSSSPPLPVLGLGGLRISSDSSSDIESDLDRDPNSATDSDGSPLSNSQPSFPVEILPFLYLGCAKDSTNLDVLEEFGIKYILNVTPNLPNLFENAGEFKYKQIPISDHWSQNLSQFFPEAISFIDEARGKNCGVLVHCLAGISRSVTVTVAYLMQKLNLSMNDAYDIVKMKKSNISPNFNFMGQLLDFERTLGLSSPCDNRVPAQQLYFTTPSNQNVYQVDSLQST

For `CCN(CC)CCN=Cc1c(O)n(CCc2ccccc2)c(=O)[nH]c1=O`, the cell count in [1] was determined as 479. Also, the inhibition in assay [1] was 7.8% (inactive); in [2], -1.8% (inactive); in assay [4], 28% (inactive); in assay [9] it was -6.45% (inactive). The molecule also gave a nuclei count in [2] of 88.8%. Further, the z-score was 0.714 in assay [3] (setting [10]), -0.47 in [3] (setting [11]) and -1.29 in [3] (setting [12]). Besides, the fluorescence slope in [5] is -0.368 (inactive). Besides, the NADPH fluorescence slope in assay [6] is 9.5e-06 (inactive). For the same molecule, in [7], the slope was 0.00625 (inactive). The outcome in assay [8] was inactive.

As for `CC1CCC(C(C)C)C(OP(N)(=O)c2ccccc2)C1` (stereo not drawn), the cell count in assay [1] stood at 413. The inhibition in assay [1] is -4.7% (inactive); in [2] it was -225% (inactive); in assay [4], 36.1% (inactive); in [9], 1.67% (inactive). In addition, the nuclei count in assay [2] is 189%. In addition, the results for the z-score in [3] (setting [10]), in [3] (setting [11]) and in [3] (setting [12]) were 1.77, -0.238 and 0.0184, respectively. Further, in assay [5], the fluorescence slope is -0.406 (inactive). Further, in assay [6], the NADPH fluorescence slope was -7.4e-05 (inactive). Besides, the slope in assay [7] was 0.00486 (inactive). Further, the outcome in [8] was inactive.

As to `Cn1c(O)c(C=NC2CCN(Cc3ccccc3)CC2)c(=O)n(C)c1=O`, in assay [1], the cell count came out at 440. In addition, the inhibition in assay [1] was 1% (inactive); in [2], -22.6% (inactive); in assay [4], 4.25% (inactive); in assay [9], 0.967% (inactive). In [2], this molecule displayed a nuclei count of 136%. Further, the z-score worked out at 0.0201 in assay [3] (setting [10]), 1.2 in assay [3] (setting [11]) and 0.0643 in assay [3] (setting [12]). Moreover, the fluorescence slope in [5] was -0.401 (inactive). In assay [6], the NADPH fluorescence slope is -1.9e-05 (inactive). Further, the slope in assay [7] is 0.00599 (inactive). In addition, the result in [8] was inactive.

Regarding `COc1ccc(Cn2c(O)c(C=NCCN3CCOCC3)c(=O)[nH]c2=O)cc1`, the cell count in [1] amounted to 587. The inhibition in [1] is -0.9% (inactive); in [2], 36.9% (inactive); in assay [4], 19.3% (inactive); in assay [9], -7.73% (inactive). The molecule also yielded a nuclei count in assay [2] of 166%. The z-score in assay [3] (setting [10]) is 0.642; in assay [3] (setting [11]), -0.606; in assay [3] (setting [12]), -0.227. Further, in assay [5], the fluorescence slope is -0.342 (inactive). The NADPH fluorescence slope in assay [6] was -2.7e-06 (inactive). In assay [7], the slope was 0.00514 (inactive). Besides, the call in assay [8] was inactive.

Consider `CCCCOCCCn1c(N)c(C(=O)OCCOC)c2nc3ccccc3nc21`, for which, in [1], the cell count was determined as 525. For the same molecule, the inhibition in [1] is -11.4% (inactive); in assay [2], -48% (inactive); in [4] it was 15.5% (inactive); in [9] it was 29.3% (inactive). The same molecule showed a nuclei count in [2] of 152%. The z-score is -0.11 in [3] (setting [10]), -0.345 in assay [3] (setting [11]) and 0.203 in assay [3] (setting [12]). For the same molecule, in assay [5], the fluorescence slope was -0.052 (inactive). Also, the NADPH fluorescence slope in assay [6] was -3.5e-06 (inactive). Further, the slope in assay [7] is 0.00403 (inactive). Also, in assay [8], the outcome was inactive.

Molecule `CCN(CC)CCN=C(C)c1c(O)n(-c2ccccc2OC)c(=O)[nH]c1=O` displayed a cell count in assay [1] of 564. The inhibition in assay [1] is 0.8% (inactive); in assay [2], -34% (inactive); in assay [4], -2.91% (inactive); in assay [9] it was -0.4% (inactive). In [2], the nuclei count was found to be 88.8%. The z-score in [3] (setting [10]) was -0.563; in assay [3] (setting [11]), -1.02; in assay [3] (setting [12]), 1.36. In assay [5], the fluorescence slope is -0.555 (inactive). In addition, in assay [6], the NADPH fluorescence slope was -2.8e-05 (inactive). The slope in assay [7] is 0.0051 (inactive). Besides, the molecule was called inactive in assay [8].

Usually inhibition stands for the change of the read-out against control, counted positive when it falls.

The values are drawn from PubChem BioAssay.
